Active and inactive are the calls of the source. Unless noted, no rule for the calls is given here.

Experiment [1] is described as follows: liver-stage malaria parasite load reduction – cell-based, known kinase inhibitor set, luminescence, hepatoma host viability (AID 624392).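 Also: infected cells incubated roughly two days before readout.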 The following applies: Plasmodium liver stage in hepatoma cells, luciferase luminescence, concentration not given here; liver cell % of control: measured here: host liver cell viability; parasite % of control: stronger effect = lower value.

Experiment [2] in a line: altered dexamethasone sensitivity, NF-kB reporter, cell-based, luciferase, IL-1B stimulus (AID 624486).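 As to percent of negative control (+Dex): 100% = mean signal of vehicle control wells on the plate.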 The following applies: IL-1B + dexamethasone, luminescence; percent of negative control (+Dex): actives lie on both sides, concentration not given here; z-score: measured here: IL-1B alone, no Dex.
Experiment [3] is described as follows: C. elegans survival during P. aeruginosa infection – whole organism (AID 651566).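 Also: tested at 14 µM; sign flipped so higher z means a lower ratio.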 The following applies: C. elegans killed by P. aeruginosa, survival ratio.
Experiment [4] in a line: pro-inflammatory signaling induction in mouse macrophages – cell-based, murine, luminescence (AID 652131). The following applies: murine macrophage pro-inflammatory reporter, stronger effect = higher value.
Experiment [5] concerns the target Cellular tumor antigen p53 (Homo sapiens) (UniProt P04637). Nature of the experiment: GFP-p53 level modulators in HPV16+ cells – imaging, known kinase inhibitor set, EGFP/DsRed ratio (AID 1053116).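 Also: cells exposed to compounds for 24 h at 37 °C before reading.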 Conditions: GFP-p53 stability, stronger effect = higher value; EGFP object count: measured here: GFP-p53 positive objects count.
Experiment [6] in a line: inducers of IRF3 signaling, differentiated THP-1 – cell-based, PMA-stimulated THP-1, luminescence (AID 1053176). The following applies: PMA-differentiated THP-1, IRF3 reporter luminescence; stronger effect = higher value.
Experiment [7] can be described thus: MELAS cybrid and Rieske KO viability enhancers – cell-based, MELAS cybrids, Rieske KO mouse fibroblasts, CellTiter-Glo, primary screen (AID 1508586;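 active = mean z-score across replicates of 1.96 or higher in either the MELAS or the Rieske mutant cell line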;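 also: z relative to plate mean and SD of compound and empty wells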). Conditions: low glucose.
Setting [8] is: MELAS cybrid survival, CellTiter-Glo 48 h, stronger effect = higher value.
Where [9] appears, read: Rieske KO mouse fibroblast survival, CellTiter-Glo 72 h.

Chain of Cellular tumor antigen p53 (Homo sapiens) (P04637 whole entry, looked up): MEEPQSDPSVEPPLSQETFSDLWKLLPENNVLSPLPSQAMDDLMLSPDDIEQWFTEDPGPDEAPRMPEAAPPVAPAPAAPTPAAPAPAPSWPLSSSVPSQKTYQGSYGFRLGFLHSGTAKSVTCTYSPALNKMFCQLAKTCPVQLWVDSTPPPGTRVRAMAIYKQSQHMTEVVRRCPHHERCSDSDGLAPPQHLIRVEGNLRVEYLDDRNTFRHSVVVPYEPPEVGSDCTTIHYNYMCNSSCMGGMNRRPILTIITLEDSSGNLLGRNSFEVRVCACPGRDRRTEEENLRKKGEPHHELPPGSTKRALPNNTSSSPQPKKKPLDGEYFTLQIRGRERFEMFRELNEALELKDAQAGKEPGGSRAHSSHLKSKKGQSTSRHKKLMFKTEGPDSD

In turn, `O=C1Nc2ccccc2/C1=C1\CCc2cc(O)ccc21` displayed a liver cell % of control in experiment [1] of 77.7%. Also, the parasite % of control in experiment [1] is 108% (inactive). In addition, the percent of negative control (+Dex) in experiment [2] is 114% (inactive). Moreover, the z-score in experiment [2] is 1.81; in experiment [3], -1.72 (inactive); in experiment [4], 3.73 (inactive); in experiment [7] (setting [8]), -0.0823 (inactive); in experiment [7] (setting [9]) it was -0.0427. The EGFP object count in experiment [5] came to 8.5. Moreover, the EGFP/DsRed ratio in experiment [5] was 0.108 (inactive). The fraction signal in experiment [6] is -0.013 (inactive).

`Fc1ccc(-c2nn3ccccc3c2-c2ccncc2)cc1` showed a liver cell % of control in experiment [1] of 99.4%. In addition, in experiment [1], the parasite % of control was 91.2% (inactive). For the same compound, in experiment [2], the percent of negative control (+Dex) was 90% (inactive). In addition, the z-score in experiment [2] was 0.26; in experiment [3], -0.5 (inactive); in experiment [4] it was -0.011 (inactive); in experiment [7] (setting [8]) it was 0.183 (inactive); in experiment [7] (setting [9]), -0.338. Also, the EGFP object count in experiment [5] was 4.5. In experiment [5], the EGFP/DsRed ratio is 0.0996 (inactive). In experiment [6], the fraction signal is 0.0045 (inactive).

In turn, `Cc1cc(Cl)cc2c(N=Nc3ccc(S(N)(=O)=O)cc3)c(O)[nH]c12` displayed a liver cell % of control in experiment [1] of 94.4%. The parasite % of control in experiment [1] is 139% (inactive). Besides, in experiment [2], the percent of negative control (+Dex) was 100% (inactive). For the same compound, the z-score in experiment [2] is 0.945; in experiment [3], -0.145 (inactive); in experiment [4], -0.3 (inactive); in experiment [7] (setting [8]) it was 0.0201 (inactive); in experiment [7] (setting [9]) it was -0.605. Also, the EGFP object count in experiment [5] was 2.5. Moreover, the EGFP/DsRed ratio in experiment [5] was 0.092 (inactive). The fraction signal in experiment [6] is -0.0045 (inactive).

`COc1cccc(COc2cc(-n3cnc4ccccc43)sc2C(N)=O)c1`: the liver cell % of control in experiment [1] was 95%. Besides, in experiment [1], the parasite % of control is 99.6% (inactive). Also, the percent of negative control (+Dex) in experiment [2] is 87% (inactive). The z-score in experiment [2] is -0.845; in experiment [3] it was 1.31 (inactive); in experiment [4] it was -0.593 (inactive); in experiment [7] (setting [8]) it was -0.15 (inactive); in experiment [7] (setting [9]), 0.0931. In addition, the EGFP object count in experiment [5] came to 4. The EGFP/DsRed ratio in experiment [5] is 0.0452 (inactive). Further, the fraction signal in experiment [6] is -0.006 (inactive).

The compound `NC(=O)c1ccc(Oc2nccc(-c3c(-c4ccc(F)cc4)ncn3C3CCNCC3)n2)cc1` yielded a liver cell % of control in experiment [1] of 89.2%. Besides, the parasite % of control in experiment [1] is 144% (inactive). In experiment [2], the percent of negative control (+Dex) is 96% (inactive). Further, the z-score in experiment [2] was 0.125; in experiment [3] it was 0.14 (inactive); in experiment [4], 0.154 (inactive); in experiment [7] (setting [8]), 0.243 (inactive); in experiment [7] (setting [9]), -0.477. Further, in experiment [5], the EGFP object count was found to be 8.5. In experiment [5], the EGFP/DsRed ratio was 0.173 (inactive). Moreover, the fraction signal in experiment [6] was -0.008 (inactive).

`O=C(Nc1n[nH]c2cc(-c3ccc(F)cc3)ccc12)C1CC1` had a liver cell % of control in experiment [1] of 152%. For the same compound, the parasite % of control in experiment [1] was 140% (inactive). Besides, in experiment [2], the percent of negative control (+Dex) is 115% (inactive). For the same compound, the z-score in experiment [2] was 1.05; in experiment [3] it was 0.27 (inactive); in experiment [4], 0.642 (inactive); in experiment [7] (setting [8]) it was -1.18 (inactive); in experiment [7] (setting [9]), -0.329. In experiment [5], the EGFP object count came to 3. For the same compound, the EGFP/DsRed ratio in experiment [5] is 0.145 (inactive). Moreover, the fraction signal in experiment [6] is -0.001 (inactive).

Take `CS(=O)(=O)CCNCc1nc(-c2ccc3ncnc(Nc4ccc(F)c(Cl)c4)c3c2)cs1`: in experiment [1], the liver cell % of control turned out to be 103%. Besides, the parasite % of control in experiment [1] is 148% (inactive). For the same compound, the percent of negative control (+Dex) in experiment [2] is 70.5% (inactive). In addition, the z-score in experiment [2] was -1.57; in experiment [3], 0.63 (inactive); in experiment [4] it was 2.24 (inactive); in experiment [7] (setting [8]) it was 0.0696 (inactive); in experiment [7] (setting [9]), -0.331. The EGFP object count in experiment [5] turned out to be 6.5. Further, in experiment [5], the EGFP/DsRed ratio is 0.211 (inactive). Further, the fraction signal in experiment [6] is 0.002 (inactive).

Compound `CN(C)CCCNc1nccc(-c2c(-c3ccc(F)cc3)nn3cc(C(F)(F)F)ccc23)n1` showed a liver cell % of control in experiment [1] of 98.2%. For the same compound, the parasite % of control in experiment [1] was 96.1% (inactive). For the same compound, the percent of negative control (+Dex) in experiment [2] was 93.5% (inactive). Moreover, the z-score was 0.05 in experiment [2]; 0.5 (inactive) in experiment [3]; 2.64 (inactive) in experiment [4]; 0.443 (inactive) in experiment [7] (setting [8]); -0.332 in experiment [7] (setting [9]). Also, the EGFP object count in experiment [5] was determined as 4. The EGFP/DsRed ratio in experiment [5] was 0.104 (inactive). In experiment [6], the fraction signal is -0.008 (inactive).

Consider `Clc1ccc(-c2nn3ncccc3c2-c2ccnc(Nc3ccccc3)n2)cc1`, for which, in experiment [1], the liver cell % of control was 149%. Further, in experiment [1], the parasite % of control was 29.7% (inactive). In addition, the percent of negative control (+Dex) in experiment [2] was 84% (inactive). Also, the z-score is -0.705 in experiment [2]; 0.79 (inactive) in experiment [3]; 0.464 (inactive) in experiment [4]; 0.298 (inactive) in experiment [7] (setting [8]); -0.499 in experiment [7] (setting [9]). Also, the EGFP object count in experiment [5] amounted to 4. For the same compound, the EGFP/DsRed ratio in experiment [5] is 0.304 (inactive). Further, the fraction signal in experiment [6] was -0.004 (inactive).

Regarding `O=S1CCN(Cc2ccc(-c3ccc4ncnc(Nc5ccc(OCc6ccccc6)c(F)c5)c4c3)o2)CC1`, the liver cell % of control in experiment [1] came out at 81.6%. Also, the parasite % of control in experiment [1] is 112% (inactive). Moreover, the percent of negative control (+Dex) in experiment [2] was 77.5% (inactive). Besides, the z-score in experiment [2] is -1.04; in experiment [3], -0.505 (inactive); in experiment [4], 0.693 (inactive); in experiment [7] (setting [8]), -0.335 (inactive); in experiment [7] (setting [9]), -0.276. The EGFP object count in experiment [5] turned out to be 2.5. Also, the EGFP/DsRed ratio in experiment [5] is 0.0418 (inactive). Moreover, in experiment [6], the fraction signal was 0.012 (inactive).

Compound `NS(=O)(=O)c1ccc(NC2CC(c3cccc(O)c3)NN2)cc1` (centres undefined) showed a liver cell % of control in experiment [1] of 92.2%. The parasite % of control in experiment [1] is 101% (inactive). In addition, in experiment [2], the percent of negative control (+Dex) was 81.5% (inactive). Moreover, the z-score in experiment [2] is -0.55; in experiment [3] it was -1.21 (inactive); in experiment [4], 1.01 (inactive); in experiment [7] (setting [8]), 1.31 (inactive); in experiment [7] (setting [9]), -0.281. Besides, the EGFP object count in experiment [5] came to 5.5. In experiment [5], the EGFP/DsRed ratio is 0.108 (inactive). Moreover, the fraction signal in experiment [6] is -0.0035 (inactive).

For `COc1cc2ncn(-c3cc(O[C@H](C)c4ccccc4Cl)c(C(N)=O)s3)c2cc1OC`, the liver cell % of control in experiment [1] was 137%. The parasite % of control in experiment [1] was 13.5% (active). Besides, in experiment [2], the percent of negative control (+Dex) was 53.5% (inactive). In addition, the z-score in experiment [2] was -3.26; in experiment [3] it was -0.155 (inactive); in experiment [4] it was -1.16 (inactive); in experiment [7] (setting [8]), -1.03; in experiment [7] (setting [9]) it was 5.68. The EGFP object count in experiment [5] was determined as 5.5. Further, the EGFP/DsRed ratio in experiment [5] was 0.108 (inactive). In addition, the fraction signal in experiment [6] was -0.004 (inactive).

Take `CS(=O)(=O)Nc1ccc(N=Cc2c(O)[nH]c3ccccc23)cc1`: the liver cell % of control in experiment [1] worked out at 95.2%. Further, the parasite % of control in experiment [1] was 107% (inactive). Moreover, the percent of negative control (+Dex) in experiment [2] was 108% (inactive). The z-score in experiment [2] is 1.36; in experiment [3] it was 0.265 (inactive); in experiment [4], 2.34 (inactive); in experiment [7] (setting [8]), 1.4 (inactive); in experiment [7] (setting [9]), -0.36. Moreover, in experiment [5], the EGFP object count came out at 4. Also, the EGFP/DsRed ratio in experiment [5] was 0.123 (inactive). In addition, the fraction signal in experiment [6] was -0.0045 (inactive).

`COc1cccc(-n2ncc3c(N/N=C/c4cccc(F)c4)ncnc32)c1`: the liver cell % of control in experiment [1] was 106%. Moreover, in experiment [1], the parasite % of control is 81% (inactive). Also, the percent of negative control (+Dex) in experiment [2] is 93.5% (inactive). Moreover, the z-score in experiment [2] is 0.615; in experiment [3], -0.05 (inactive); in experiment [4] it was -0.183 (inactive); in experiment [7] (setting [8]), 1.45 (inactive); in experiment [7] (setting [9]) it was -0.242. The EGFP object count in experiment [5] was found to be 5. Further, the EGFP/DsRed ratio in experiment [5] was 0.0775 (inactive). Further, in experiment [6], the fraction signal was 0.0035 (inactive).

Values taken from PubChem BioAssay.
